From PubChem
NIH3T3 tox = cytotoxic compounds in NIH 3T3 cells; NIH 3T3 viability, CellTiter-Glo ATP luminescence, 48-72 h; Potency, µM (titrated, usually from 96.7 µM), most hits filed as inhibitors; 94,000 tested, 4.3% active; further: nearly all actives have a fitted effect of over 55% in size
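Mouse fibroblast NIH 3T3 cells, 400 per well, received compound via pintool and were incubated for 48 or 72 hr prior to CellTiter-Glo ATP luminescence measurement.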
HEK cytotox = HEK 293 cell cytotoxicity; HEK 293 viability, ATP luminescence (CellTiter-Glo), 48-72 h; Potency, µM (highest dose often 115 µM), actives largely listed as inhibitors; 94,000 tested, 6.6% active; further: nearly all actives have a fitted effect of over 60% in size
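250 HEK 293 cells/well; compound by pintool; incubated 48 or 72 hr at 37 degree Celsius; CellTiter-Glo added, 10 min RT, luminescence imaged.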
FLuc inh = inhibitors of firefly (Photinus pyralis) luciferase; 76,000 tested, 2.5% active; P08659; AID 1347043; Potency, µM (top dose mostly 115 µM), most hits filed as inhibitors; purified P. pyralis luciferase, luminescence, biochemical; further: nearly all actives have a fitted effect of over 65% in size
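Luminescence read by CCD imaging after purified firefly luciferase (10nM final) was added to substrate buffer holding 10uM D-luciferin and 10uM ATP, pH 7.5, pre-dosed with compound.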
GPT2 inhibitor = GPT2 alanine aminotransferase inhibition; Recombinant GPT2, coupled pyruvate oxidase/HRP Amplex Red fluorescence; Potency, µM (series often up to 57.7 µM), hits mostly inhibitors; 100,000 tested, 0.25% active; AID 1671188; further: nearly all actives have a fitted effect of over 60% in size
Target sequence (Q8TD30 whole entry, looked up): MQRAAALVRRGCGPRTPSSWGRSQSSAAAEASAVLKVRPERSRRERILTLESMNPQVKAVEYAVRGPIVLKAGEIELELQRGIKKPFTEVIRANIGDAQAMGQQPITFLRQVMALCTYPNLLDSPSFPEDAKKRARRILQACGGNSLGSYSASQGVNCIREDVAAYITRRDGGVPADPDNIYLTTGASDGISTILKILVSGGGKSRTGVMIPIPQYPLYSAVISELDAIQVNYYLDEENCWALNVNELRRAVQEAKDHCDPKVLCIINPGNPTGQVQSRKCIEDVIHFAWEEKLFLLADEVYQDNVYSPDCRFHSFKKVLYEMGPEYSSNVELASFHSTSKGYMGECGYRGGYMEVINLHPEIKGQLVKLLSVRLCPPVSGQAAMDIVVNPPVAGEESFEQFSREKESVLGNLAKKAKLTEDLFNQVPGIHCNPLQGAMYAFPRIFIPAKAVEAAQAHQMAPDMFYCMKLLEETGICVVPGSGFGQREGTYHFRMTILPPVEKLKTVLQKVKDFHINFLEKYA
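GPT2 10ng/uL, a-KG 250uM, L-Ala 2mM, HEPES pH7.5 + 0.0001% Tween; 30 min RT. Then Amplex mix (PO/HRP/ThPP), 30 min RT dark, fluorescence. AOA 50uM used as positive control.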
hNpr1 antagonist = human Npr1 receptor antagonism; AID 1347048; HEK293 hNpr1 GloSensor cGMP, ANP-stimulated luminescence; Potency, µM (titrated, usually from 46.3 µM), usual class: inhibitors; P16066; 76,000 tested, 1.6% active; calls by dose curve; further: nearly all actives have a fitted effect of over 60% in size
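HEK293 cells stably expressing human Npr1 and cGMP GloSensor pGS-40F, loaded 2 h with 2% GloSensor reagent, given compound 30 min at room temperature. Luminescence read before and 20 min after 0.1 nM hNppA.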
Hits are given with their value; i = inactive; ? = inconclusive; nt = not tested or not shown; [ ] = remark or other dose. Hits are enriched below; roughly 10% of the tested compounds scored in any of these assays. Unless noted, the call rests on the fitted dose curve; in most records, active means well fitted curve in the direction sought with a large enough effect; inconclusive means small, poorly fitted or top-dose-only effect, or another doubt; inactive means no such curve, though single readings can be large; an effect the other way counts as inactive or inconclusive.

SMILES | NIH3T3 tox | HEK cytotox | FLuc inh | GPT2 inhibitor | hNpr1 antagonist
CC1=C[C@@H](CNC(=O)NC2CCCCC2)[C@H](C(C)C)C[C@H]1Cc1nc2c(C)cccc2[nH]1 | i | i | i | i | i
O=C1CC2(CCN(Cc3ccccc3)CC2)Oc2cc(Cl)ccc21 | ? | ? | ? | i | i
Cc1cc2cc(-c3c(C)noc3C)nc(N(C)C)c2o1 | ? | 100µM | i | ? | i
COc1ccc(N2CC(c3noc(-c4ccc(F)cc4)n3)CC2=O)cc1OC (stereo unspecified) | i | ? | i | i | i
O=C(CCN1c2ccccc2Sc2ccccc21)N1CCCC(c2nc(C3CCOCC3)no2)C1 (stereo unspecified) | ? | 40µM | i | i | i
O=C(c1cnn2ccccc12)N1CCC(Cc2cccc(CO)c2)C1 (stereo unspecified) | ? | ? | ? | i | 7.1µM
CC1(c2ccccc2)N(Cc2ccc(O)cc2)C(=O)OC12CCN(C(=O)c1cnccn1)CC2 (stereo unspecified) | 31.6µM | i | i | i | i
COCC(=O)N1CCC2(C1)C(=O)N(CCc1ccccc1)c1ccccc12 (stereo unspecified) | i | i | i | i | i
O=C(C1CCCN1C(=O)Cc1ccc(F)cc1)N1CCC(N2Cc3ccccc3C2=O)CC1 (stereo unspecified) | i | i | nt | i | nt
N#Cc1ccc(CN2C[C@@H](COCC(N)=O)[C@H](c3ccncc3)C2)cc1 | i | 89.1µM | i | i | i
COc1ccc(-c2cnc(Nc3cccnc3)c3c2CCO3)cn1 | ? | 71µM | ? | i | i
CC(C)(C)c1ccc(-c2cc(C[C@H]3CNCC[C@H]3CC(=O)Nc3nccs3)no2)cc1 | 8.91µM | ? | i | i | i
COc1ccc(-c2ncc(CN3CCOC(c4cccnc4)C3)cn2)cc1 (stereo unspecified) | ? | ? | i | i[11.5 µM] | i
Cc1noc([C@H]2CCN(Cc3cc(F)cc(F)c3)C[C@H]2NC(=O)C2CC2)n1 | ? | 28µM | i | i | i
COCCNc1ncc(-c2ccsc2)c2c1OCC2 | ? | ? | 22.4µM | i | i
COC1CCN(CC2CCCCCN2C(=O)c2ccc(F)cc2)CC1 (stereo unspecified) | i | i | nt | i | nt
Cc1cc(N2CCC(NCc3nc[nH]c3C)CC2)nc(-c2ccccc2O)n1 | 35µM | ? | i | i | i
C=CCOC(=O)C1=C(C)N=C2SC=C(CC(=O)NC3CC3)N2C1c1cccc(OC)c1OC (stereo unspecified) | i | i | i | i | i
CCCNC(=O)NC[C@@H]1C=C(C)[C@H](Cc2nc3ccc(OC)cc3[nH]2)C[C@H]1C(C)C | 40µM | ? | i | i | ?
c1ccc(CN2CCNc3cc(-c4ccoc4)ncc3C2)cc1 | ? | ? | ? | i | i
COc1ccccc1Cn1c(=O)c(C(=O)NCc2cccs2)nc2cccnc21 | ? | ? | nt | i | nt
Cn1nc(C2CC2)cc1NC(=O)c1cccc(Cl)c1 | ? | i | nt | i | nt
O=c1n(CCCN2CCN([S+](=O)([O-])c3ccccc3)CC2)nc2n1CCCC2 | i | i | nt | nt | nt
O=C(Cc1cccc(Cl)c1)NC1CCN(Cc2cccc(-c3ccc(F)c(F)c3)c2)CC1 | 16µM | 20µM | nt | i | nt
CN(CC1CCN(CCc2ccc(F)cc2)CC1)C1CCC1 | i | ? | i | i | i
SMILES | NIH3T3 tox | HEK cytotox | FLuc inh | GPT2 inhibitor | hNpr1 antagonist
Cc1noc(-c2cccc(OC3CN(C(=O)C4CCOC4)C3)c2)n1 (stereo unspecified) | i | i | i | i | i
COc1cccc(CN2CCC[C@@H](O)[C@H](NC(=O)c3ccc(OCc4ccccc4)cc3)C2)c1 | 35.5µM | ? | i | i | i
c1ccc(CCc2noc(-c3ccc(N4CCCOCC4)nc3)n2)cc1 | ? | ? | 32µM | ? | ?
O=C(c1ccc2[nH]ccc2c1)N1CCCN(c2cc(-c3ccc(F)cc3)[nH]n2)CC1 | i | ? | i | ? | ?
c1ccc(CN2C[C@@H]3C[C@H]2CN3Cc2cn(-c3ccccc3)nn2)cc1 | i | i | i | i | i
COc1ccc(-c2ccnc3nc(CC(C)C)nn23)cc1OC | ? | ? | i | i | i
